An excerpt weighted towards active compounds, which were near 0.9% of everything screened.
HIV TAR-Tat: HIV-1 TAR-Tat binding disruption; HIV-1 TAR RNA, Tat peptide displacement FRET; stronger effect = higher value; z-score (test concentration not listed); actives 0.6% (n = 100,000); AID 1259389; active = z-score of 3 or more in at least 2 runs
CDC25B-CDK2 inh: human CDC25B-CDK2/CyclinA binding inhibition; P30305+P24941; HTRF CDC25B-CDK2/CyclinA binding, anti-His/anti-Flag; stronger effect = higher value; z-score (test concentration not listed); actives 0.72% (n = 94,000); AID 1259370; in the data active = z-score above about 3.2
Large screens that a line does not name were inactive.

Cc1nnc(SCC(=O)Nc2ncc3c(n2)CC(c2ccco2)CC3=O)s1 (stereo not given)	none
CCS(=O)(=O)c1nc(S(=O)(=O)c2ccc(Cl)cc2)c(N2CCCCC2)s1	none
CC1CCCCN1CCCNc1nc2ccccc2c2nc(-c3cccnc3)nn12 (stereo not given)	none
COC(=O)c1cc(=O)nc2sc3cc(C)ccc3n12	none
Cc1ccc(S(=O)(=O)Nc2cccc3ncccc23)cc1	none (no result: HIV TAR-Tat)
C=CCN(C(=O)CSc1nncn2c1cc1occc12)c1ccccc1	none (no result: CDC25B-CDK2 inh)
COc1ccc(-c2nc3nc(C)cc(N4CCC(C)CC4)n3n2)cc1	none
COc1ccc(Br)cc1C1CC(=O)N2CN(Cc3ccccc3)CSC2=C1C#N (stereo not given)	CDC25B-CDK2 inh 3.2
C[Si](C)(C)OC(=O)/C=C\C(=O)O[Si](C)(C)C	CDC25B-CDK2 inh 6.1 (no result: HIV TAR-Tat)
CC1CCCC(Nc2ncnc3onc(-c4ccc(Cl)cc4)c23)C1C (stereo not given)	none
COc1ccc2c(c1)OCC(Cc1ccc(OC)c(OC)c1)C2=O (stereo not given)	HIV TAR-Tat 14 (no result: CDC25B-CDK2 inh)
CCN(Cc1ccccc1)S(=O)(=O)c1cc2[nH]c3c(c2cc1C)C(=O)CC(C)(C)C3	none (no result: CDC25B-CDK2 inh)
COc1cccc2oc(-c3ccccc3)cc(=O)c12	none (no result: CDC25B-CDK2 inh)
CSc1sc(C(=O)NNC(=O)Nc2ccc(Cl)cc2)c2c1C1(CCC2)SCCS1	none (no result: HIV TAR-Tat)
O=S(=O)(c1ccc(-c2cnc(C3CC3)o2)cc1)N1CCN(c2ccc(Cl)cc2)CC1	none (no result: CDC25B-CDK2 inh)
O=C(CN1C(=O)c2cccnc2Sc2ccccc21)NCc1ccccn1	none (no result: CDC25B-CDK2 inh)
COc1ccccc1-n1cnc2cc(NCc3ccncc3)ccc21	CDC25B-CDK2 inh 13.2
Cc1nc(Nc2cccc(O)c2)c2c3c(sc2n1)CCCC3	none (no result: CDC25B-CDK2 inh)
CC1=CC(=O)N(c2nc(-c3ccc(Cl)cc3)cs2)C1=O	none (no result: HIV TAR-Tat)
Cc1nc(-c2ccccc2)sc1C(=O)Nc1sc(C)c(C)c1C#N	none
Cc1nnc2c(Nc3ccc(O)cc3)nc3ccccc3n12	HIV TAR-Tat 7.2
O=C(NCCN1CCOCC1)C1CCCN(c2nn3c(=O)c4c(nc3s2)CCCC4)C1 (stereo not given)	none (no result: CDC25B-CDK2 inh)
CCOC(=O)c1sc(=S)n(-c2ccc(F)c(F)c2)c1N	HIV TAR-Tat 17 (no result: CDC25B-CDK2 inh)
Cc1ccc(CNC(=O)c2cc(S(=O)(=O)N3CCOCC3)cn2C)o1	none (no result: CDC25B-CDK2 inh)
Cc1ccc(Cc2nnc(-c3cc(N)ccc3F)o2)cc1	HIV TAR-Tat 34 (no result: CDC25B-CDK2 inh)
CCCNC(=O)c1cc2n(n1)CC(C)(C(=O)NCCC(C)C)N(C)C2=O (stereo not given)	none (no result: CDC25B-CDK2 inh)
CCc1nn(CC(=O)N2CCN(c3ccccn3)CC2)c(=O)c2cc3sccc3n12	none
Cn1cc(NC(=O)Nc2nc3ccccc3s2)c2ccccc2c1=O	none (no result: CDC25B-CDK2 inh)
O=C(CSc1n[nH]c(-c2ccccc2)n1)c1ccc(Cl)cc1	none (no result: HIV TAR-Tat)
COc1cccc2c1Oc1nc(-c3ccc(Br)cc3)[nH]c(=O)c1C2	none
CCOC(=O)c1cn2c3c(ccc(Cl)c3c1=O)OC(C)C2 (stereo not given)	HIV TAR-Tat 17.5 (no result: CDC25B-CDK2 inh)
O=C1C[C@@H](c2ccc(O)cc2)Oc2cc(O[C@@H]3O[C@H](CO)[C@@H](O)[C@H](O)[C@H]3O)cc(O)c21	none (no result: CDC25B-CDK2 inh)
Cc1nc(-c2ccc(S(=O)(=O)NCc3cccs3)cc2)co1	none (no result: CDC25B-CDK2 inh)
CCn1ncc(C2=NOC(C(=O)NCc3ccc4c(c3)OCO4)C2)c1C (stereo not given)	none
O=C(O)c1ccc2nc3c(nc2c1)-c1cccc2cccc-3c12	HIV TAR-Tat 5.9
O=c1cc(CSc2nc3ccccc3s2)[nH]c2[nH]n(-c3ccccc3)c(=O)c12	HIV TAR-Tat 6.2
COc1cccc(C[C@H]2NC[C@H](O)[C@H]2OC(C)=O)c1	HIV TAR-Tat 3.8 (no result: CDC25B-CDK2 inh)
COC(=O)C1=C(O)/C(=C\c2ccc(CNC(=O)C(=O)Nc3cc(Cl)cc(Cl)c3)o2)N=C1C	none (no result: HIV TAR-Tat)
Cc1nnc2c(Nc3ccc(N(C)C)cc3)nc3ccccc3n12	none
CC(CCc1ccccc1)N1C(=S)NC2C=C(Cl)C=CC21 (stereo not given)	CDC25B-CDK2 inh 3.6 (no result: HIV TAR-Tat)
CC(Oc1ccccc1)C(=O)Nc1c(C(=O)NC(C)(C)C)oc2ccccc12 (stereo not given)	none (no result: CDC25B-CDK2 inh)
O=C1c2cccc3c(N4CCOCC4)ccc(c23)C(=O)N1c1cc(Cl)ccc1O	CDC25B-CDK2 inh 9.7
Cc1ccccc1C1CC(=O)Nc2c1c(C)nn2-c1nc2ccccc2s1 (stereo not given)	none
O=C(Nc1cccc2cccnc12)C(=O)Nc1cccc2cccnc12	none (no result: HIV TAR-Tat)
Cc1sc2ncn(CC(=O)N(C)C3CCCCC3)c(=O)c2c1S(=O)(=O)N1CCN(C)CC1	CDC25B-CDK2 inh 15
O=C1c2ccccc2-c2onc3c(N4CCOCC4)cc(N4CCOCC4)c1c23	none
CC(Sc1nc2c(c(=O)[nH]1)CCCC2)C(=O)Nc1ccc(Br)cc1 (stereo not given)	HIV TAR-Tat 13
CC1=NN(c2nc(-c3ccc(Br)cc3)cs2)C(=O)/C1=C\c1ccc2c(c1)OCO2	CDC25B-CDK2 inh 21 (no result: HIV TAR-Tat)
CCOC(=O)C1CCN(c2ccc([N+](=O)[O-])s2)CC1	HIV TAR-Tat 3.5 (no result: CDC25B-CDK2 inh)
